From ChEMBL document CHEMBL1961873, “Compounds: GSK PKIS; Assays: Nanosyn kinase panel” (2012)

Legend:
[1] = target: Serine/threonine-protein kinase MARK2 (Homo sapiens) (UniProt Q7KZI7); settings: at 1 µM
[2] = target: PAS domain-containing serine/threonine-protein kinase (Homo sapiens) (UniProt Q96RG2); settings: at 0.1 µM
[3] = target: PAS domain-containing serine/threonine-protein kinase (Homo sapiens) (UniProt Q96RG2); settings: at 1 µM
[4] = target: Phosphorylase b kinase gamma catalytic chain, skeletal muscle/heart isoform (Homo sapiens) (UniProt Q16816); settings: at 0.1 µM
Phosphorylase b kinase gamma catalytic chain, skeletal muscle/heart isoform (Homo sapiens), sequence (Q16816 whole entry, looked up, canonical isoform): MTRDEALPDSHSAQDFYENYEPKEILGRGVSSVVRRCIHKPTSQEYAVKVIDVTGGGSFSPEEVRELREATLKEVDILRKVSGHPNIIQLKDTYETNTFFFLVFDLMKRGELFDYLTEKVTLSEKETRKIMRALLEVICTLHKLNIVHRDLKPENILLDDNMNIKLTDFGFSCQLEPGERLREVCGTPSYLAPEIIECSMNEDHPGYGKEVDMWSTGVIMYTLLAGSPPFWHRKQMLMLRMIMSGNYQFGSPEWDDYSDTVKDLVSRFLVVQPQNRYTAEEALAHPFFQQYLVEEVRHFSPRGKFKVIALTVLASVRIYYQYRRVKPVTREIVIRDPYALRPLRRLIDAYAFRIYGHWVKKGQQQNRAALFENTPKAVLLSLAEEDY

[5] = target: Phosphorylase b kinase gamma catalytic chain, skeletal muscle/heart isoform (Homo sapiens) (UniProt Q16816); settings: at 1 µM
[6] = target: T1, Phosphorylase b kinase gamma catalytic chain, liver/testis isoform (Homo sapiens) (UniProt P15735); settings: at 0.1 µM
T1 sequence (whole entry): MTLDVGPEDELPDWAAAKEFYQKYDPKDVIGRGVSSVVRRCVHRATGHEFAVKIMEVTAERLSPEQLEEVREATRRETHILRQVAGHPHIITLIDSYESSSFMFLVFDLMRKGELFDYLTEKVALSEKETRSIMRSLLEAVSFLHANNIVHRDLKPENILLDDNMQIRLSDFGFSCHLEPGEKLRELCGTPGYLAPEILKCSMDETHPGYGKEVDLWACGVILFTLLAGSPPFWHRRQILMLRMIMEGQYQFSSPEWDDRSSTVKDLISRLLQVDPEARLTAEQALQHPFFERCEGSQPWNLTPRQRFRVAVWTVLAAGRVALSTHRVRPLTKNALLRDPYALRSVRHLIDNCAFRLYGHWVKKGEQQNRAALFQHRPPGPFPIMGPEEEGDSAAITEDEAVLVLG

[7] = target: T1, Phosphorylase b kinase gamma catalytic chain, liver/testis isoform (Homo sapiens); settings: at 1 µM
[8] = target: Serine/threonine-protein kinase pim-1 (Homo sapiens) (UniProt P11309); settings: at 0.1 µM
Serine/threonine-protein kinase pim-1 (Homo sapiens), sequence (P11309 whole entry, looked up): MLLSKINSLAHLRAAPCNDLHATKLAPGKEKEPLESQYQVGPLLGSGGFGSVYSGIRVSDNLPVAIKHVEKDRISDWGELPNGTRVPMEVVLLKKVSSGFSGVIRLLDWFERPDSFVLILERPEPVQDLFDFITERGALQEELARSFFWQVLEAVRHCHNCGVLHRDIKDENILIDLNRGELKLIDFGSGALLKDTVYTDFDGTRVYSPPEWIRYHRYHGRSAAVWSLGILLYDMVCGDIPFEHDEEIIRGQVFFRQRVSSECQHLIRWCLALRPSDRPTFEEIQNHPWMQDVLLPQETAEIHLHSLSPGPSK

[9] = target: Serine/threonine-protein kinase pim-1 (Homo sapiens) (UniProt P11309); settings: at 1 µM
[10] = target: Serine/threonine-protein kinase pim-2 (Homo sapiens) (UniProt Q9P1W9); settings: at 0.1 µM
Serine/threonine-protein kinase pim-2 (Homo sapiens), sequence (Q9P1W9 whole entry, looked up): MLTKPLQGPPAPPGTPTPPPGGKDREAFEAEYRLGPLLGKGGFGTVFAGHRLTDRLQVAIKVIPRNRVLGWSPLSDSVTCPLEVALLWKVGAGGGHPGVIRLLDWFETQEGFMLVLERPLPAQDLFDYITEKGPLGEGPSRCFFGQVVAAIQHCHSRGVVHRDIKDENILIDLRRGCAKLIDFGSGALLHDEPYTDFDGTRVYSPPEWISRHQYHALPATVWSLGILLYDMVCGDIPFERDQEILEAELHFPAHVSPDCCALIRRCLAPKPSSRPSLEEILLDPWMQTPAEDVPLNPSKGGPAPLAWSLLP

[11] = target: Serine/threonine-protein kinase pim-2 (Homo sapiens) (UniProt Q9P1W9); settings: at 1 µM
[12] = target: Serine/threonine-protein kinase pim-3 (Homo sapiens) (UniProt Q86V86); settings: at 0.1 µM
[13] = target: Serine/threonine-protein kinase pim-3 (Homo sapiens) (UniProt Q86V86); settings: at 1 µM
[14] = target: T2, MAP kinase-activated protein kinase 5 (Homo sapiens) (UniProt Q8IW41); settings: at 0.1 µM
T2 sequence (whole entry): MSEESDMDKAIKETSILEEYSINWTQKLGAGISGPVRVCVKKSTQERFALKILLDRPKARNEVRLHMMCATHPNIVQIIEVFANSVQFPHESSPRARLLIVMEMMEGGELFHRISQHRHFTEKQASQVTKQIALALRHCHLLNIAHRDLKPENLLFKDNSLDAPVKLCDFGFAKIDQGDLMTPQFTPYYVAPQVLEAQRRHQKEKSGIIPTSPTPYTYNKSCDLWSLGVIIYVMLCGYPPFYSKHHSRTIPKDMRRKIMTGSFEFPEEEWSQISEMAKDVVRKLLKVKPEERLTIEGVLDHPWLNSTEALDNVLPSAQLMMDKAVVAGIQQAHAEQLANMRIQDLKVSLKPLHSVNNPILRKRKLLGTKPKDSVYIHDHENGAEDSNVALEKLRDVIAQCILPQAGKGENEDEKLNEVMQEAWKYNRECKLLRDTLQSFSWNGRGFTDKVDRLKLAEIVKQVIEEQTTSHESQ

[15] = target: T2, MAP kinase-activated protein kinase 5 (Homo sapiens); settings: at 1 µM
[16] = target: Serine/threonine-protein kinase SIK1 (Homo sapiens) (UniProt P57059); settings: at 0.1 µM
Serine/threonine-protein kinase SIK1 (Homo sapiens), sequence (P57059 whole entry): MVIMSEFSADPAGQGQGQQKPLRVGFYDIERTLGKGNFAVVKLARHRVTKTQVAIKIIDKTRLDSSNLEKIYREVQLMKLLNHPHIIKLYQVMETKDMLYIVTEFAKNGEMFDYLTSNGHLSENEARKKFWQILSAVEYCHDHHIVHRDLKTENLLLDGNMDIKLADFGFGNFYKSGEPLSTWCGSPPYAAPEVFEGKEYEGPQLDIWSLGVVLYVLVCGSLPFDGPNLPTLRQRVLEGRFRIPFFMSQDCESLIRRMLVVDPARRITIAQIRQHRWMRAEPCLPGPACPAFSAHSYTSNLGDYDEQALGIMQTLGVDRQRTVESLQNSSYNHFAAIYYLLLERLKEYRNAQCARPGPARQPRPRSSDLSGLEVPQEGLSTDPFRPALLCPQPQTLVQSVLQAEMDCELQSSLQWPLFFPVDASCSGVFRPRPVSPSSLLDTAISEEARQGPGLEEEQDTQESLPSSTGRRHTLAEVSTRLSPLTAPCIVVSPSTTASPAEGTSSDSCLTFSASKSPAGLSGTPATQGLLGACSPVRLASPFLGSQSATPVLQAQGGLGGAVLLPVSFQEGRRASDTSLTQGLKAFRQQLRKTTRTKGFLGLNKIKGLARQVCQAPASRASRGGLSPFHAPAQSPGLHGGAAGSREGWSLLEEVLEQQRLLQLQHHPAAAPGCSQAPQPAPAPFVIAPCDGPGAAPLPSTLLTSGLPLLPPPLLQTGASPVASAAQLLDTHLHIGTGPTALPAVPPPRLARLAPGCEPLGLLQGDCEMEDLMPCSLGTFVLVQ

[17] = target: Serine/threonine-protein kinase SIK1 (Homo sapiens) (UniProt P57059); settings: at 1 µM
[18] = target: Serine/threonine-protein kinase SIK2 (Homo sapiens) (UniProt Q9H0K1); settings: at 0.1 µM
[19] = target: Serine/threonine-protein kinase SIK2 (Homo sapiens) (UniProt Q9H0K1); settings: at 1 µM
[20] = target: T3, Serine/threonine-protein kinase TBK1 (Homo sapiens) (UniProt Q9UHD2); settings: at 0.1 µM;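 note: values are the mean TBK1 inhibition, taken from the GSK PKIS screening data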
T3 sequence (whole entry): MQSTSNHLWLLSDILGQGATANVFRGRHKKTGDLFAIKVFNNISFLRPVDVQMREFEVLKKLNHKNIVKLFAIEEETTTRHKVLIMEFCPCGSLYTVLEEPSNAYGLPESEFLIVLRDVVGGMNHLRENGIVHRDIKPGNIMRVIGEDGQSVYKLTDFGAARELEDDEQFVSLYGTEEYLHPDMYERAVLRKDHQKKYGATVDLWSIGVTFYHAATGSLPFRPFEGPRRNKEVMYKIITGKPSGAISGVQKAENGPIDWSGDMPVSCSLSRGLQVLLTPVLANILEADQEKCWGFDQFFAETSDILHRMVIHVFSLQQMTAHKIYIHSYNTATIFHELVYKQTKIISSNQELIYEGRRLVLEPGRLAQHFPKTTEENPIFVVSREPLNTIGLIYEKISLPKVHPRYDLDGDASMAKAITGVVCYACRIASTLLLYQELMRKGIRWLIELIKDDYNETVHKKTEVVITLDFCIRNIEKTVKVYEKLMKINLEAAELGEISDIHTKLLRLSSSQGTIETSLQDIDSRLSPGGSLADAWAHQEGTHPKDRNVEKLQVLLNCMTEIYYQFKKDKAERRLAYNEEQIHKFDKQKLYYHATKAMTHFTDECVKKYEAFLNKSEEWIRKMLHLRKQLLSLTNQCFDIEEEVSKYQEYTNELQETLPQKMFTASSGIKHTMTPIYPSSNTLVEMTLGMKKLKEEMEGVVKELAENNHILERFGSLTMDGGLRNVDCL

Serine/threonine-protein kinase MARK2 (Homo sapiens), sequence (Q7KZI7 whole entry, the tested form may be a part): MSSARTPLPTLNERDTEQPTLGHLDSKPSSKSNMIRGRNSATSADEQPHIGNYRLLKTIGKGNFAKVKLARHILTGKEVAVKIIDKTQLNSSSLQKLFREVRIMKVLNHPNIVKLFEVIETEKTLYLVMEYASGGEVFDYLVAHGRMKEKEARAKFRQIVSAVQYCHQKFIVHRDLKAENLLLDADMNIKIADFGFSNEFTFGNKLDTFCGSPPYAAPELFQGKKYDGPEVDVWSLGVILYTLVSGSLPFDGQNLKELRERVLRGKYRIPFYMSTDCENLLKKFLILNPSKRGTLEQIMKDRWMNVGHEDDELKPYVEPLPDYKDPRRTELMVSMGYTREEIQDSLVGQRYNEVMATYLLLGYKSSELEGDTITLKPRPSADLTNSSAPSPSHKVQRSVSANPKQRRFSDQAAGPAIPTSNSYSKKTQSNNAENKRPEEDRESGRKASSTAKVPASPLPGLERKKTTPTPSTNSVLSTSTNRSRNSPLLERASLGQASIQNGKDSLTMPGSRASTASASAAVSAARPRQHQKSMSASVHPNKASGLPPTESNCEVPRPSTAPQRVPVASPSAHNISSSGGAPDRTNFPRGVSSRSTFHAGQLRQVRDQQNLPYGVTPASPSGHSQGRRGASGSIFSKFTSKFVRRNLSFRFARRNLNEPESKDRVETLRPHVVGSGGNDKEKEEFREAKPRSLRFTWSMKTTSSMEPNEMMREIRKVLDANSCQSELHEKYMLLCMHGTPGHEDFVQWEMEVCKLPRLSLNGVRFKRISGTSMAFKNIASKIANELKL
PAS domain-containing serine/threonine-protein kinase (Homo sapiens), sequence (Q96RG2 whole entry, the tested form may be a part, canonical isoform): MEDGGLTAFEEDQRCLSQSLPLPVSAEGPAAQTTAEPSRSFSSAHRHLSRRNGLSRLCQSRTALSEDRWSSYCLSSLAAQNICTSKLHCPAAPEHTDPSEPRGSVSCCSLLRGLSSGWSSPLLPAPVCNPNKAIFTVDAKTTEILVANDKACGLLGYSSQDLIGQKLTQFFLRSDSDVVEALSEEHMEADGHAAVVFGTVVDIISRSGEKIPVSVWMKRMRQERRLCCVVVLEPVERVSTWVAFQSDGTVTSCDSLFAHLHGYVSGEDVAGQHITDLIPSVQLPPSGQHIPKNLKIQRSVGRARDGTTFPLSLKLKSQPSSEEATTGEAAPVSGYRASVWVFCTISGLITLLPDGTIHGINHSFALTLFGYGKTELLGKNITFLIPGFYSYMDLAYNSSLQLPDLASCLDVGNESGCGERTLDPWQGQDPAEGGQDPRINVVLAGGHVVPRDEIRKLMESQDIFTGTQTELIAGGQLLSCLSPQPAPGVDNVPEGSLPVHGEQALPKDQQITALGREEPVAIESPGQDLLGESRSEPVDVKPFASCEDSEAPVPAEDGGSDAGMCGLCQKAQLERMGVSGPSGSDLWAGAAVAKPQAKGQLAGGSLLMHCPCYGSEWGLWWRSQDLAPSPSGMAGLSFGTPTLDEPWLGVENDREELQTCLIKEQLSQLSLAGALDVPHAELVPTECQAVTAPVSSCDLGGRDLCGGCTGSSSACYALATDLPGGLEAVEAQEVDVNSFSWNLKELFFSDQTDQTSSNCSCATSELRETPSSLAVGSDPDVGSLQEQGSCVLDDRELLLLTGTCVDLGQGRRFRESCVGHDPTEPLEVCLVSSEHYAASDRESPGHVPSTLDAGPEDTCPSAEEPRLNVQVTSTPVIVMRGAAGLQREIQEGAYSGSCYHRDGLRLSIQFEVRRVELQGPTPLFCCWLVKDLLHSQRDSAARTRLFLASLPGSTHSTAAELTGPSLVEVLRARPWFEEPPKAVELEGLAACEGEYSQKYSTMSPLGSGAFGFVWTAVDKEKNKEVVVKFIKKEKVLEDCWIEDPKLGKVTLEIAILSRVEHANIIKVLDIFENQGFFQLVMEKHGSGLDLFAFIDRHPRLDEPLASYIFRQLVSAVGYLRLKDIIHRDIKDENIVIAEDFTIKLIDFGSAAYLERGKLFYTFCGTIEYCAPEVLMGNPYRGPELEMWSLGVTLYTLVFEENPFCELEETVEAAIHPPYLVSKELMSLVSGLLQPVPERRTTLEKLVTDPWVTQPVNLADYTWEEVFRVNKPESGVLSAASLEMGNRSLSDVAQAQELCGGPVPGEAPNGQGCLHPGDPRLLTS

SMILES | inhibition [1] [%] | inhibition [2] [%] | inhibition [3] [%] | inhibition [4] [%] | inhibition [5] [%] | inhibition [6] [%] | inhibition [7] [%] | inhibition [8] [%] | inhibition [9] [%] | inhibition [10] [%] | inhibition [11] [%] | inhibition [12] [%] | inhibition [13] [%] | inhibition [14] [%] | inhibition [15] [%] | inhibition [16] [%] | inhibition [17] [%] | inhibition [18] [%] | inhibition [19] [%] | inhibition [20] [%]
C[C@@H](Oc1cc(-n2cnc3ccc(OCC4CCN(C)CC4)cc32)sc1C(N)=O)c1ccccc1Cl | 19.7 | -0.74 | 3.45 | 2.43 | 10.2 | 8.59 | 9.94 | 18.5 | 70 | 0.64 | 2.74 | 11.4 | 52.7 | 1.77 | 2.11 | 11.5 | 42 | 7.32 | 22 | 4.93
CCS(=O)(=O)c1ccc(OC)c(Nc2ncc(-c3cccc(-c4ccccc4F)c3)o2)c1 | 0.68 | -0.22 | -0.96 | 1.99 | 9.38 | 0.01 | -0.67 | -0.29 | 5.63 | 0.1 | 0.73 | 3.42 | 0.84 | 0.06 | -0.29 | 0.43 | 2.58 | -1.84 | 6.03 | 0.72
C/C(Nc1ccc(S(N)(=O)=O)cc1)=C1/C(=O)Nc2ccccc21 | 18.6 | -1.08 | -1.37 | 5.53 | 29.9 | -0.73 | 19.6 | 0.43 | 2.86 | 0.75 | 0.33 | 0.02 | 1.7 | -0.26 | 1.08 | -7.25 | -0.38 | -6.72 | -0.55 | 0.77
CNC(=O)c1cncc(/C=C/c2c(C)cccc2C)c1 | 0.9 | 1.4 | 0.92 | 0.1 | -0.59 | 2.11 | 0.8 | 0.92 | 1.36 | -4.04 | -3.47 | 1.2 | 2.65 | -0.02 | -0.41 | 26.2 | 76 | 7.18 | 27.6 | 0.21
COc1cc(Nc2ncc3c(C)nc(-c4cccc(Oc5ccccc5)c4)n3n2)cc(OC)c1OC | 5.64 | 0.54 | -0.72 | -0.01 | 5.67 | 2.66 | -0.4 | 0.91 | 1.16 | 0.23 | 1.14 | 0.34 | -0.16 | -0.04 | -1.56 | 3.67 | 10.1 | 1.91 | 0.43 | 4.47
COc1cc2ncn(-c3cc(OCc4cccs4)c(C(N)=O)s3)c2cc1OC | 2.32 | 2.13 | 6.7 | 3.47 | 6.14 | 3.82 | 10.1 | 0.81 | 2.01 | -2.64 | -1.58 | 3.33 | 8.26 | 2.5 | 5.17 | 4.36 | 23.7 | 6.37 | 24.9 | 3.06
NC(=O)c1cc(-c2ccncc2)cc(-c2ccccc2)c1N | 4.3 | 0.12 | -1.32 | 5.69 | 4.23 | 5.49 | 5.48 | 1.39 | 1.24 | -0.25 | 0.75 | -4.72 | -1.81 | 1.31 | 2.24 | 5.39 | 24 | 7.44 | 14.2 | 3.5
Nc1nccc(-c2c(-c3ccc(F)cc3)ncn2C2CCC(O)CC2)n1 (stereo not given) | 2.02 | -0.7 | -1.02 | -1.17 | 0.55 | -4.04 | -5.93 | -0.95 | -1.37 | 1.27 | 0.53 | 0.04 | 0.35 | -0.92 | -0.32 | 0.06 | 4.75 | -0.25 | 28.6 | 5.52
COC(=O)Nc1nc2ccc(Sc3ccc(NC(=O)Nc4cc(C(F)(F)F)ccc4F)cc3)cc2[nH]1 | -0.67 | 1.15 | 2 | 8.5 | -0.17 | 1.59 | 0.05 | 33.7 | -0.09 | -0.3 | -0.09 | 1.76 | 2.48 | 0.03 | -0.97 | 3.94 | 0.98 | 4.86 | 0.47 | -0.64
C#Cc1cccc(Nc2ncnc3ccc(OCCCCNCCS(C)(=O)=O)cc23)c1 | 2.74 | 0.02 | 4.19 | 5.74 | 19 | 5.8 | 6.86 | 6.27 | 39.5 | -2.91 | -1.09 | 6.18 | 36.2 | 2.33 | 2.73 | 8.26 | 38.7 | 5.71 | 27.5 | 1.72
COc1cc(N2CCN(C(C)C)CC2)ccc1Nc1nc(Nc2ccc(F)cc2C(=O)NC[C@@H](O)CO)c2cc[nH]c2n1 | 1.35 | -0.25 | 0.96 | 21 | 62 | 6.76 | 21.1 | -0.41 | 1.79 | -3.35 | -3.2 | 1.39 | 5.28 | 2.43 | 4.77 | 1.88 | 9.27 | 4.52 | 9.21 | 1.74
Fc1ccc(-c2ncn(C3CCNCC3)c2-c2ccnc(Oc3ccc(F)c(F)c3)n2)cc1 | 1.71 | -0.38 | -0.29 | 6.75 | 10.8 | 4.85 | 4.7 | -1.11 | -0.52 | -3.98 | -3.35 | -1.04 | -0.06 | 1.47 | 1.56 | 1.72 | 7.15 | 0.78 | 8.24 | 2.13
CS(=O)(=O)CCNCc1cc(-c2cc3c(Nc4ccc(OCc5cccc(F)c5)c(Cl)c4)ncnc3s2)cs1 | 0.65 | -1.66 | -1.38 | 1.42 | 3.57 | 3.77 | 4.76 | 1.41 | 2.26 | -0.84 | -0.99 | 0.08 | 2.3 | 2.2 | 1.6 | 7.53 | 7.6 | 7.98 | 0.61 | 5.03
